{"source": "PubChem BioAssay", "note": "Unmarked numbers belong to inactive results. Active and inactive are the calls of the source. Cut-off read from the data, not from the text of the source: active = inhibition above about 42%; inactive = the rest.", "data": [{"biological_target": "Nuclear receptor subfamily 5 group A member 2 (Homo sapiens) (UniProt O00482)", "sequence (O00482 whole entry, looked up)": "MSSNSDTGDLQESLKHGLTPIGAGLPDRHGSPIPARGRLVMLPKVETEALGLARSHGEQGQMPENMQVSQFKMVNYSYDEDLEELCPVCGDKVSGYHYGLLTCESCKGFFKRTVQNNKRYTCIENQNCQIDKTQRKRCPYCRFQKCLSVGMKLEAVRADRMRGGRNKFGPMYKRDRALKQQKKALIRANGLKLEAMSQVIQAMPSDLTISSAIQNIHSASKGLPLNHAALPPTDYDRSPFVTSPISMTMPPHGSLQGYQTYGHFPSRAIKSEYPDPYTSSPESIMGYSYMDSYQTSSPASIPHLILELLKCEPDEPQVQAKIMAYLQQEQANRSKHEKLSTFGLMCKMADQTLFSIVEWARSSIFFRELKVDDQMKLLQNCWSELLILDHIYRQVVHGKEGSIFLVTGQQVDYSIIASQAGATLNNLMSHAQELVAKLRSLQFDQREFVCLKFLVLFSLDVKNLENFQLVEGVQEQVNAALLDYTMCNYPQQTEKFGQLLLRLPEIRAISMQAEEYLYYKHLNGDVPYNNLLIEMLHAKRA", "assay": "LRH-1 (NR5A2) inverse agonists, retest, confirmation, cell-based, luminescence (AID 651613);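 note: HEK293T cells co-transfected with LRH-1 and StAR promoter luciferase reporter; 0% = vehicle wells and 100% = parental cells lacking receptor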", "conditions": "cell-based LRH-1 luciferase reporter, inverse agonism; at 3.6 µM; stronger effect = higher value", "values": [{"smiles": "O=C(Cn1ncc2c([nH]c3ccccc32)c1=O)Nc1ccc(CN2CCCCC2)cc1", "inhibition": "60.9% (active)"}, {"smiles": "Cc1nc2ccccc2n1/N=C/c1ccc([N+](=O)[O-])s1", "inhibition": "68.2% (active)"}, {"smiles": "CCCCCCCCN1C(=O)[C@H](CC(=O)NCC23CC4CC(CC(C4)C2)C3)C[C@@]2(C(=O)OCC)CCCC=C12", "inhibition": "24.8%"}, {"smiles": "O=C(c1ccc(=O)n(Cc2ccccc2)n1)N1CCN(C/C=C/c2ccccc2)CC1", "inhibition": "52.9% (active)"}, {"smiles": "O=C(NCC1CCCO1)c1ccc(NC(=O)c2cccc([N+](=O)[O-])c2)cc1", "note": "(centres undefined)", "inhibition": "56.2% (active)"}, {"smiles": "COc1cc2cc(C(=O)NC(C)c3cccc4ccccc34)c(N)nc2cc1OC", "note": "(centres undefined)", "inhibition": "43.9% (active)"}, {"smiles": "CCN(CC)C1Oc2cc3c(cc2C(c2cccc(OC)c2O)C1C)OCO3", "note": "(centres undefined)", "inhibition": "53.1% (active)"}, {"smiles": "C=CC(=O)Nc1cccc(Oc2ncnc3[nH]cc(-c4cnc5ccccc5c4)c23)c1", "inhibition": "67.9% (active)"}, {"smiles": "CC(Oc1ccc(S(=O)(=O)N2CCCC2)cc1[N+](=O)[O-])C(=O)NC(C)c1ccccc1", "note": "(centres undefined)", "inhibition": "52.3% (active)"}, {"smiles": "COc1cc2c(OC(C)=O)c3c(c(-c4ccc5c(c4)OCO5)c2cc1OC)C(=O)OC3", "inhibition": "35.4%"}, {"smiles": "Cc1cc(OCC(=O)NC2CC2)c2c(C)c(C)c(=O)oc2c1", "inhibition": "65.4% (active)"}, {"smiles": "COc1ccc(CCNC(=O)CSC2=Nc3ccccc3C3=NC(C(C)C)C(=O)N23)cc1OC", "note": "(centres undefined)", "inhibition": "62.3% (active)"}, {"smiles": "Cn1c(SCC(=O)Nc2ccc3nc(SCC(=O)NC4CC4)sc3c2)nnc1-c1ccccc1", "inhibition": "59.7% (active)"}, {"smiles": "CC(O)(c1ccc(F)c(F)c1)c1nc(-c2ccc(S(C)(=O)=O)cc2)cs1", "note": "(centres undefined)", "inhibition": "53.5% (active)"}]}]}
